# In the library only some 11% were active in any assay of this set; here they are far more common.
# Luciferase inh: blocks purified firefly luciferase enzyme activity; actives 2.5% (n = 76,000); AID 1347043; P08659; purified P. pyralis luciferase, luminescence, biochemical; Potency, µM (highest dose often 115 µM), actives largely listed as inhibitors; note: nearly all actives have a fitted effect of over 65% in size
#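 Biochemical qHTS: compound (6-point titration) added to 10uM D-luciferin plus 10uM ATP in Tris acetate pH 7.5 buffer with Mg, Tween-20 and BSA, then purified enzyme at 10nM; light output imaged.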
# hNpr1 antagonist: human Npr1 receptor antagonism; AID 1347048; Potency, µM (titrated, usually from 46.3 µM), most hits filed as inhibitors; P16066; HEK293 hNpr1 GloSensor cGMP, ANP-stimulated luminescence; actives 1.6% (n = 76,000); calls by dose curve; note: nearly all actives have a fitted effect of over 60% in size
# Target sequence (P16066 whole entry, looked up): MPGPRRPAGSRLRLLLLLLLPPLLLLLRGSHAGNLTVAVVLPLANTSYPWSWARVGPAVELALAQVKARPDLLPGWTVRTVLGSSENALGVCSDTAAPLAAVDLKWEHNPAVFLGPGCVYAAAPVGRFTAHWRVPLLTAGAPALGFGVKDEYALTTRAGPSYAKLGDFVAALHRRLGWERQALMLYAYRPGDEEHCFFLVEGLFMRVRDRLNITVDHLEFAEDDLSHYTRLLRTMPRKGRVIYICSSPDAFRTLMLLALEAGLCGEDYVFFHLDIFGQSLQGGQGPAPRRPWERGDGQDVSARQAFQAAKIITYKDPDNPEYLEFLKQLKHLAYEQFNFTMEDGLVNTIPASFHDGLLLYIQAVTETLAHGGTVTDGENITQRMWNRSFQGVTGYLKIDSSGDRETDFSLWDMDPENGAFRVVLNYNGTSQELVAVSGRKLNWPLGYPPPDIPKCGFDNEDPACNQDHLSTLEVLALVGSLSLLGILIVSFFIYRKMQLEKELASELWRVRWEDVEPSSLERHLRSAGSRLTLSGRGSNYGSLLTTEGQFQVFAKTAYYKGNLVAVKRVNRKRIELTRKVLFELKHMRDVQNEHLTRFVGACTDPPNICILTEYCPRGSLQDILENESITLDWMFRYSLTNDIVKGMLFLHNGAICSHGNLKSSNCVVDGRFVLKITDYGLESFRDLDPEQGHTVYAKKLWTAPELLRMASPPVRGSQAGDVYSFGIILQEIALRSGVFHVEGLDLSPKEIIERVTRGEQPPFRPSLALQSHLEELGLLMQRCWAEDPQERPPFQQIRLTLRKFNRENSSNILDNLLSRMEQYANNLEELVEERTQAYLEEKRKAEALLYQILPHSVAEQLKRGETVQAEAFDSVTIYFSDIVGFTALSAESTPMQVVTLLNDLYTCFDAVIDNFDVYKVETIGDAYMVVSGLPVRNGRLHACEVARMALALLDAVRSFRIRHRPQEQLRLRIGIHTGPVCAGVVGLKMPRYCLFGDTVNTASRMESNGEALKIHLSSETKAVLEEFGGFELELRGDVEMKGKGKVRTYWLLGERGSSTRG
#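 Compound pre-incubated 30 min at room temperature on GloSensor-loaded HEK293 cells stably carrying hNpr1 and the pGS-40F cGMP biosensor. Stimulation uses hNppA at 0.1 nM final; luminescence is taken at baseline and 20 min post-agonist.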
# HEK cytotox: cytotoxic compounds in HEK 293 cells | HEK 293 viability, ATP luminescence (CellTiter-Glo), 48-72 h | Potency, µM (highest dose often 115 µM), most hits filed as inhibitors | actives 6.6% (n = 94,000); note: nearly all actives have a fitted effect of over 60% in size
#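 HEK 293 seeded at 250 cells/well receive compound via pintool. After 48 or 72 hr at 37 degree Celsius, 5% CO2 and 95% humidity, CellTiter-Glo is dispensed and luminescence read following 10 min at room temperature.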
# NIH3T3 tox: kills NIH 3T3 cells; NIH 3T3 viability, CellTiter-Glo ATP luminescence, 48-72 h; Potency, µM (top dose mostly 96.7 µM), actives largely listed as inhibitors; actives 4.3% (n = 94,000); AID 1345082; note: nearly all actives have a fitted effect of over 55% in size
#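 Mouse fibroblast NIH 3T3 cells, 400 per well, received compound via pintool and were incubated for 48 or 72 hr prior to CellTiter-Glo ATP luminescence measurement.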
# A number is an active result; . = inactive; ? = inconclusive; / = no result shown. Unless noted, calls come from the whole dose curve; as a rule, active = well fitted curve in the direction sought with a large enough effect; inconclusive = small, poorly fitted or top-dose-only effect, or another doubt; inactive = no such curve, though single readings can be large; an effect the other way counts as inactive or inconclusive.
SMILES,Luciferase inh,hNpr1 antagonist,HEK cytotox,NIH3T3 tox
Cc1ccccc1C1(O)CCN(C(=O)c2ccc(C#CC(C)(C)O)o2)C1 (configuration not stated),.,.,?,35µM
Cc1cccc2c1nc1n2[C@@H](CNS(=O)(=O)c2ccc(F)cc2)COC1,.,?,?,?
CN(c1ccccc1)c1cc(=O)c2ccnc(NCC3CCOCC3)c2o1,.,.,?,8.91µM
CCc1cccc(NC(=O)N2CCCC(c3noc(COc4ccccc4)n3)C2)c1 (configuration not stated),.,?,?,32µM
O=C(NCc1ccc(F)cc1)C1CCc2nnc(CN[S+](=O)([O-])c3ccccc3Cl)n21 (configuration not stated),/,/,.,.
O=C(c1ccc(Cl)cc1)N1CCN(c2nccc(Nc3ccccc3Cl)n2)CC1,/,/,22µM,?
CC(C)CCN1CCCC2(COc3ccccc3C(=O)N2)C1 (configuration not stated),.,.,?,?
Cn1ncc2c(C(=O)NCCc3ccc(F)cc3)cc(-c3ccc(Cl)nc3)nc21,/,/,.,.
CCC1(N2CCN(C(=O)CCc3c[nH]c4ccccc34)CC2)CCN(C(=O)NC)C1 (configuration not stated),?,.,.,.
COc1ccc(Nc2cnc3ccc(-c4ccc(F)cc4)nn23)cn1,.,.,50.1µM,35.5µM
CCn1cc(S(=O)(=O)N2CCCC(Cc3ncc(C)n3Cc3ccccc3)C2)cn1 (configuration not stated),.,.,.,.
O=C(NC1CCN(c2ccc3nnc(-c4ccccc4)n3n2)CC1)c1ccccc1,/,/,?,.
O=C(NCc1ccc(F)cc1)c1c(-c2ccccc2)cc(=O)n2c1CCCC2,/,/,.,?
CC(C)NC(=O)C1CCC(=O)N1C1CCN(C(=O)Cc2ccccc2F)CC1 (configuration not stated),/,/,.,.
CCOc1ccc(NC(=O)COc2ccc(-c3nnc4n3CCCC4)cc2)cc1,.,.,.,.
Cc1ccc(C2Cn3nnc(C(=O)N4CCN(C(=O)c5cccc(N(C)C)c5)CC4)c3CO2)cc1 (configuration not stated),?,?,17.8µM,.
CCCOC(=O)N1CCC(C(=O)Nc2cccc(-c3cccc(F)c3)c2)CC1,.,?,45µM,?
CC1=C[C@@H](CNCc2ccccn2)[C@H](C(C)C)C[C@H]1Cc1nnc(-c2ccccc2)o1,.,?,79.4µM,?
COc1cccc(S(=O)(=O)N2CCC(n3cnnc3-c3ccccc3)CC2)c1,.,.,?,?
Cc1cc(C)cc(C(=O)NCc2nnc3ccc(-c4ccccc4)nn23)c1,.,.,?,.
COc1ccc(-c2nc(C)nc3c2CN(C(=O)c2ccccc2C)CC3)cc1,/,/,.,?
CC1(COc2ccc3[nH]ccc3c2)COc2ccc(C(=O)NCC3CCOCC3)cc2N1 (configuration not stated),.,.,?,.
COCC(=O)NC[C@@H]1C=C(C)[C@H](Cc2nc3ccc(C)cc3[nH]2)C[C@H]1C(C)C,.,.,?,50µM
O=C(c1ccccc1)N1CCCC(n2cc(-c3nc(-c4ccccc4)no3)nn2)C1 (configuration not stated),?,13µM,?,?
CC(c1ccc(-c2ccc(N(C)C)nn2)cc1)N(C)C (configuration not stated),16µM,?,.,.
SMILES,Luciferase inh,hNpr1 antagonist,HEK cytotox,NIH3T3 tox
C[S+](=O)([O-])N1CCC(C(=O)N2CCC(N3CCCC3=O)CC2)CC1,/,/,.,.
COc1ccccc1Oc1ncccc1CNC(=O)c1ccccc1SC,32µM,.,?,.
CC1=C[C@@H](CN(C)CCC#N)[C@H](C(C)C)C[C@H]1Cc1nnc(-c2ccc(C)cc2)o1,.,?,50.1µM,?
CC(C)CNC(=O)Nc1cccc(-c2ccc(N3CCC(C)CC3)nn2)c1,0.316µM,7.08µM,.,.
CCCn1cnc2c1CN(S(=O)(=O)c1cccc3cccnc13)[C@H](C(=O)OC)C2,.,.,.,?
CC1(C(=O)NCCc2ccccn2)CCc2cnc(NCc3ccccc3)nc21 (configuration not stated),.,.,.,40µM
Fc1ccccc1-c1noc(N2CCOCC2)n1,32µM,.,?,.
COc1ccccc1-c1nccc2c(=O)cc(N3CCOCC3)oc12,.,.,?,25.1µM
FC(F)(F)c1ccc2nc([C@H]3CCN(CC4CC4)C3)[nH]c2c1,28.2µM,.,?,?
Cc1ccsc1CN1CC(Oc2ccccc2C(=O)NCc2ccccc2)C1,/,/,40µM,40µM
CN1C[C@H](C(=O)Nc2nccs2)C[C@H]1c1cccc(C(F)(F)F)c1,.,?,?,?
Cn1c2c(c3cc(F)ccc31)CN(C(=O)Nc1ccc(Cl)cc1Cl)CC2,.,.,?,?
O=C(NCCC1CCN(C(=O)Nc2cccc(F)c2)CC1)c1ccccc1F,?,.,?,.
CC(C)CCN1CCc2ncc(C(=O)NCCOc3ccccc3)n2CC1,.,.,28µM,?
O=C(NCc1ccccc1)c1ccccc1OC1CN(Cc2ccc(F)cc2)C1,.,.,?,32µM
Cc1ccccc1C(=O)N1CCCC1C(=O)N1CCCC1c1nc2ccncc2[nH]1 (configuration not stated),/,/,.,.
COc1ccc(C2Cn3nnc(C(=O)N4CCC(C(=O)Nc5cc(C)cc(C)c5)CC4)c3CO2)cc1 (configuration not stated),.,.,35.5µM,44.7µM
Cc1cccc(CN2CCNc3cnc(OCc4cccnc4)cc3C2)c1,.,?,100µM,?
COCCOC1CN(C2CCN(C(=O)c3ccc4cc[nH]c4c3)CC2)C12CCCCC2 (configuration not stated),/,/,.,?
CC1=C[C@@H](CNC(=O)c2cccnc2)[C@H](C(C)C)C[C@H]1Cc1nc2ccc(F)cc2[nH]1,.,.,?,?
CN1C(=O)C2(CCN(Cc3ccnn3C)C2)c2ccccc21 (configuration not stated),.,.,.,.
CO[C@H]1C(=O)N(C(C)C)[C@H]1C1CCN(C(=O)Cc2ccccc2)CC1,/,/,.,.
Cc1noc(C)c1-c1cc2cc(CN(C)C)oc2c(NCc2ccccc2)n1,.,.,?,?
COc1cccc(-c2ccc(CN3CCCC(NC(=O)Cc4ccccn4)C3)cc2)c1 (configuration not stated),/,/,39.8µM,?
O=C(NCC1CC1)c1cc(-c2cccc(C(F)(F)F)c2)c2cccn2n1,/,/,28µM,?
CC1CCCC(C)N1C(=O)c1ccc2nc(-c3ccncc3)oc2c1 (configuration not stated),/,/,71µM,.
CCCS(=O)(=O)N[C@H]1C[C@@H](c2nc(-c3ccc4c(c3)OCO4)no2)N(C)C1,45µM,.,?,.
Cc1cccc(CN2CCNc3cc(Nc4cccnc4)ncc3C2)c1,.,.,?,?

# High-throughput results from PubChem.
